Where “and” joins values, the source holds several entries; their conditions need not be identical. Identical values can stand only once. Results filed as inconclusive are left out. Where a structure was tested more than once in an assay, its records may differ in their call. Calls of active or inactive are those of the source. Calls follow the shape of the full dose curve.
Assay: Primary qHTS to identify inhibitors of SARS-CoV-2 cell entry (AID 1645846); also: nearly all actives have a fitted effect of over 45% in size
Conditions: SARS-CoV-2 pseudovirus cell entry assay, luminescence; activity change, negative = inhibition: at 57.1 µM (top of the series) unless noted
In short: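 HEK293 cells stably expressing human ACE2, pre-treated 1 h with compound, then infected with MLV particles pseudotyped with Wuhan-Hu-1 spike (C-terminal 19-aa truncation). Luciferase luminescence after 48 h at 37 °C, normalised to spike PP and bald PP.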
Potency is read from the fitted curve at half-maximal effect.

Q: For `COc1cc(N2CCC(N3CCN(C)CC3)CC2)ccc1Nc1ncc(Cl)c(Nc2ccccc2P(C)(C)=O)n1`, which Potency is on record?
A: 8.91 µM (active)

Q: With `Cc1cc(/C=C/c2ccc3cc(N(C)C)ccc3[n+]2C)c(C)n1-c1ccccc1` as the compound, how does the Potency read?
A: 1.78 µM (active)

Q: For `Cc1cc(-n2c(=O)[nH]c(=O)n(C)c2=O)ccc1Oc1ccc(S(=O)(=O)C(F)(F)F)cc1`, which Potency is on record?
A: 17.8 µM (active)

Q: Which Potency does the source give for `COc1ccc2c(c1)N(C[C@H](C)CN(C)C)c1ccccc1S2` here?
A: 11.2 µM (active)

Q: With `Cc1[nH]c(/C=C2\C(=O)Nc3ccc(F)cc32)c(C)c1C(=O)NCCN1CCCC1` as the compound, how does the activity change, negative = inhibition read?
A: -9.79% [at 27.1 µM]

Q: With `CC(=O)Oc1cc(C)c(OC(C)=O)c2ccccc12` as the compound, how does the Potency read?
A: 31.6 µM (active)

Q: For `CCCCC(=O)OCC(=O)[C@]1(O)Cc2c(O)c3c(c(O)c2[C@@H](O[C@H]2C[C@H](NC(=O)C(F)(F)F)[C@H](O)[C@H](C)O2)C1)C(=O)c1c(OC)cccc1C3=O`, which Potency is on record?
A: 1 µM (active)

Q: And the activity change, negative = inhibition?
A: -97.5%

Q: Which Potency does the source give for `CC[C@@H](C(=O)O)[C@@H]1O[C@@H]([C@@H](C)[C@H](O)[C@H](C)C(=O)[C@H](CC)[C@H]2O[C@]3(C=C[C@@H](O)[C@]4(CC[C@@](C)([C@H]5CC[C@](O)(CC)[C@H](C)O5)O4)O3)[C@H](C)C[C@@H]2C)[C@@H](C)C[C@@H]1C` here?
A: 0.708 µM (active)

Q: For `COc1cc([C@@H]2c3cc4c(cc3[C@@H](O[C@@H]3O[C@@H]5CO[C@@H](C)O[C@H]5[C@H](O)[C@H]3O)[C@H]3COC(=O)[C@H]23)OCO4)cc(OC)c1OP(=O)(O)O`, which Potency is on record?
A: 3.55 µM (active)

Q: Which Potency does the source give for `CC1=CC(=C(c2ccc(N)cc2)c2ccc(N)cc2)C=CC1=N` here?
A: 5.01 µM (active)

Q: With `C[C@H](Oc1cc(-c2cnn(C3CCNCC3)c2)cnc1N)c1c(Cl)ccc(F)c1Cl` as the compound, how does the Potency read?
A: 11.2 µM (active)

Q: For `C=CC(=O)Nc1cc(Nc2nccc(-c3cn(C)c4ccccc34)n2)c(OC)cc1N(C)CCN(C)C`, which Potency is on record?
A: 3.16 µM (active) and 8.91 µM (active)
